Laboratory results from PubChem BioAssay (Tox21).
Inconclusive results are not listed. Active and inactive are the calls of the source. Unless noted, calls come from the whole dose curve; as a rule, active = well fitted curve in the direction sought with a large enough effect in the repeat runs; inconclusive = weak or mixed curves; inactive = no such curve, though single readings can be large; an effect the other way counts as inactive or inconclusive.

Assays:
[1] = target: Progesterone receptor (Homo sapiens) (UniProt P06401); assay: qHTS assay to identify small molecule agonists of the progesterone receptor (PR) signaling pathway (AID 1346784; calls by dose curve; note: nearly all actives have a fitted effect of over 30% in size; note: potency is the fitted concentration of half-maximal effect; for activation: % is set by controls: 0 for no effect and ±100 for the full control effect)
Outline: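 Seed PR-UAS-bla HEK 293T cells (2% charcoal-stripped FBS), incubate 6 hr at 37C; add compounds in DMSO, 16 hr at 37C; add LiveBLAzer B/G substrate, 2 hr RT; read fluorescence intensity.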

[2] = target: Progesterone receptor (Homo sapiens) (UniProt P06401); assay: qHTS assay to identify small molecule antagonists of the progesterone receptor (PR) signaling pathway (AID 1346795; active = well fitted inhibition curve with a large enough effect in the signal ratio in the repeat runs, not every such curve was filed as active; the % refers to the signal ratio; note: potency is the fitted concentration of half-maximal effect)
Outline: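 Screening used a GripTite HEK293T line with PR-responsive UAS-beta-lactamase. Cells were challenged with compound in the presence of 1 nM R5020 final for 16 hr at 37C; B/G FRET substrate, 2 hr room temperature, fluorescence.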

[3] = qHTS assay to identify small molecule antagonists of the TGF-beta/Smad signaling pathway - cell viability counter screen (AID 1346824); note: % is set by controls: 0 for no effect and ±100 for the full control effect; nearly all actives have a fitted effect of over 50% in size
Outline: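 SBE-bla HEK 293T cells, incubated overnight, then compound plus 0.25 ng/mL TGF-beta1 (stock added) for 5 hr at 37 C. Viability was read in the same wells by CellTiter-Glo luminescence after 30 min at room temperature.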

[4] = qHTS assay to identify small molecule agonists of the TGF-beta/Smad signaling pathway - cell viability counter screen (AID 1346829); note: top concentration of the series differs between compounds; % is set by controls: 0 for no effect and ±100 for the full control effect; nearly all actives have a fitted effect of over 45% in size
Outline: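 CellTiter-Glo luminescence readout; SBE-bla HEK 293T cells, overnight plating, compound 5 hr at 37 C/5% CO2, then bla substrate 2 hr RT, then CellTiter-Glo 30 min RT.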

[5] = qHTS assay to identify small molecule agonists of the TGF-beta/Smad signaling pathway (AID 1346859; active = well fitted activation curve with a large enough effect in the signal ratio in the repeat runs, not every such curve was filed as active; the % refers to the signal ratio; note: series mostly up to about 77 µM; % is set by controls: 0 for no effect and ±100 for the full control effect)
Outline: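 Beta-lactamase reporter activity downstream of Smad binding elements was measured in stably transfected HEK 293T cells; compounds were incubated for 5 hr, substrate for 2 hr at room temperature.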

[6] = target: Thyrotropin-releasing hormone receptor (Homo sapiens) (UniProt P34981); assay: qHTS assay to identify small molecule agonists of the thyrotropin-releasing hormone receptor (TRHR) signaling pathway (AID 1346891; calls by dose curve;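 note: HEK293 cells expressing TRHR with calcium dye readout; series mostly up to about 58 µM; % is set by controls: 0 for no effect and ±100 for the full control effect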)
Outline: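 Overnight-plated (18 h, 37 °C, 5% CO2) TRHR-Hek293 cells; 2 h calcium dye at 37 °C; compound in DMSO; 3-min kinetic fluorescence read.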

[7] = Caspase-3/7 induction in HepG2 cells by small molecules, qHTS assay (AID 1346978); note: % is set by controls: 0 for no effect and ±100 for the full control effect; nearly all actives have a fitted effect of over 15% in size
Outline: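 Wild-type HepG2 cells, 2,000/well, settled 5 hr at 37 C and 5% CO2, then compound-treated for 17 hr; caspase-3/7 activity read by luminescent Caspase-Glo 3/7 after 30 min at room temperature.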

[8] = Caspase-3/7 induction in CHO-K1 cells by small molecules, qHTS assay (AID 1346980); note: % is set by controls: 0 for no effect and ±100 for the full control effect; nearly all actives have a fitted effect of over 15% in size
Outline: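 Wild-type CHO-K1 cells exposed to compounds for 17hr at 37 C, 5% CO2. Caspase-3/7 activity then measured by Caspase-Glo 3/7 luminescence after 30min at room temperature.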

[9] = Caspase-3/7 induction in HepG2 cells by small molecules, qHTS cell viability counter screen (AID 1346981); note: nearly all actives have a fitted effect of over 30% in size; note: potency is the fitted concentration of half-maximal effect
Outline: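 In this quantitative HTS counter screen, compounds delivered in DMSO were left on unmodified HepG2 cells for 16 hr at 37 C. Viability was then determined fluorometrically with CellTiter-Fluor, in parallel with caspase-3/7 induction in the same wells.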

[10] = target: Nuclear receptor subfamily 1 group I member 2 (Homo sapiens) (UniProt O75469); assay: Human pregnane X receptor (PXR) small molecule agonists, qHTS assay (AID 1346982); note: nearly all actives have a fitted effect of over 35% in size; note: potency is the fitted concentration of half-maximal effect
Outline: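 Reporter HepG2 cells expressing PXR-Luc are cultured in charcoal-stripped FBS (5%), treated with compounds for 24 hr at 37 C, and assayed by ONE-Glo luminescence after 30 min at room temperature.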

[11] = target: Cytochrome P450 2D6 (Homo sapiens) (UniProt P10635); assay: Cytochrome P450 Family 2 Subfamily D Member 6 (CYP2D6) small molecule antagonists: luciferase reporter qHTS assay (AID 1671196); note: nearly all actives have a fitted effect of over 50% in size; note: potency is the fitted concentration of half-maximal effect
Outline: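 Test chemicals meet CYP2D6 plus proluciferin substrate (10 min, RT); NADPH regenerating solution then drives turnover for 1 h. Detection reagent halts the reaction; luminescence measured after 20 min.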

[12] = target: Cytochrome P450 2C19 (Homo sapiens) (UniProt P33261); assay: Cytochrome P450 Family 2 Subfamily C Member 19 (CYP2C19) small molecule antagonists: luciferase reporter qHTS assay (AID 1671197); note: nearly all actives have a fitted effect of over 65% in size; note: potency is the fitted concentration of half-maximal effect
Outline: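 Enzyme-substrate mix with proluciferin substrate (P450-Glo CYP2C19 system) preincubated with compounds 10 min at room temperature; NADPH regeneration solution added, 37C for 1 h; detection reagent stops reaction, luminescence read after 20 min. Ketoconazole positive control.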

[13] = qHTS assay to identify small molecule antagonists of the progesterone receptor (PR) signaling pathway - cell viability counter screen (AID 1346798); note: series mostly up to about 92 µM; % is set by controls: 0 for no effect and ±100 for the full control effect; nearly all actives have a fitted effect of over 50% in size
Outline: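 Measures cytotoxicity in parallel with the PR antagonist reporter read: HEK293T PR-UAS-bla cells get compound and R5020 for 16 hr, and remaining viable cells are quantified by CellTiter-Glo luminescence.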

[14] = target: Thyrotropin-releasing hormone receptor (Homo sapiens) (UniProt P34981); assay: qHTS assay to identify small molecule antagonists of the thyrotropin-releasing hormone receptor (TRHR) signaling pathway (AID 1346877; active = well fitted inhibition curve with a large enough effect in the repeat runs, not every such curve was filed as active; note: series mostly up to about 51 µM; % is set by controls: 0 for no effect and ±100 for the full control effect)
Outline: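 Kinetic fluorescence (3 min, 1 s resolution) following stimulation with TRH at 1 nM final; HEK293 cells bearing human TRHR; 5 min compound preincubation at RT; concentration-response over 15 points, triplicates.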

[15] = Human pregnane X receptor (PXR) small molecule agonists, qHTS cell viability counter screen (AID 1346977); note: nearly all actives have a fitted effect of over 50% in size; note: potency is the fitted concentration of half-maximal effect
Outline: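 After a 5hr pre-incubation, PXR-Luc HepG2 cells received compounds plus positive control in DMSO and were kept 24hr at 37C. Cell viability was quantified by fluorescence from CellTiter-Fluor added for the final hour.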

[16] = Caspase-3/7 induction in CHO-K1 cells by small molecules, qHTS cell viability counter screen (AID 1346979); note: nearly all actives have a fitted effect of over 35% in size; note: potency is the fitted concentration of half-maximal effect
Outline: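 Multiplexed with Caspase-Glo 3/7 in CHO-K1 cells, this counter screen added CellTiter-Fluor after 16hr of compound exposure and recorded fluorescence 1hr later.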

[17] = qHTS assay to identify small molecule agonists of the progesterone receptor (PR) signaling pathway - cell viability counter screen (AID 1346799; calls by dose curve; note: % is set by controls: 0 for no effect and ±100 for the full control effect; nearly all actives have a fitted effect of over 45% in size)
Outline: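 Using the same plates as the PR reporter screen, HEK293T PR-UAS-bla cells received compounds for 16 hr at 37C and were then lysed with CellTiter-Glo; luminescence was read 30 min later at room temperature.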

[18] = target: Nuclear receptor subfamily 1 group I member 2 (Rattus norvegicus) (UniProt Q9R1A7); assay: Rat pregnane X receptor (rPXR) activation by small molecules, qHTS assay (AID 1346983); conditions: rPXR luciferase reporter cells, One-Glo luminescence, 24 h; max activation: stronger effect = higher value; note: % is set by controls: 0 for no effect and ±100 for the full control effect; nearly all actives have a fitted effect of over 20% in size
Outline: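 Cell-based rPXR activation assay: rPXR cells, 2,000 per well, rested 5hr at 37 C, then exposed to compounds in DMSO for 24 hr at 37 C. Luciferase activity read by One-Glo luminescence after 30 min at room temperature.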

[19] = target: Nuclear receptor subfamily 1 group I member 2 (Homo sapiens) (UniProt O75469); assay: CYP3A4 induction through human pregnane X receptor (PXR) by small molecules, qHTS assay (AID 1346984); note: % is set by controls: 0 for no effect and ±100 for the full control effect; nearly all actives have a fitted effect of over 40% in size
Outline: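 Induction measured in HepG2-based DPX-2 cells co-expressing human PXR and a CYP3A4 promoter-driven luciferase. After a 24-hour compound exposure, cells received CYP3A4 luciferin substrate at 3uM final for 3 hours, and light output was then recorded.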

[20] = target: Nuclear receptor subfamily 1 group I member 2 (Homo sapiens) (UniProt O75469); assay: Human pregnane X receptor (PXR) activation by small molecules, qHTS assay (AID 1346985); note: potency is the fitted concentration of half-maximal effect; nearly all actives have a fitted effect of over 40% in size
Outline: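 DPX-2 cells (HepG2 co-transfected with a PXR response element and a CYP3A4-promoter luciferase construct) were seeded at 2,000 per well, rested 5 hr at 37C, then exposed to DMSO-dissolved compounds for 24 hr. Activation was read as luciferase luminescence.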

Chain of Cytochrome P450 2D6 (Homo sapiens) (P10635 whole entry, looked up): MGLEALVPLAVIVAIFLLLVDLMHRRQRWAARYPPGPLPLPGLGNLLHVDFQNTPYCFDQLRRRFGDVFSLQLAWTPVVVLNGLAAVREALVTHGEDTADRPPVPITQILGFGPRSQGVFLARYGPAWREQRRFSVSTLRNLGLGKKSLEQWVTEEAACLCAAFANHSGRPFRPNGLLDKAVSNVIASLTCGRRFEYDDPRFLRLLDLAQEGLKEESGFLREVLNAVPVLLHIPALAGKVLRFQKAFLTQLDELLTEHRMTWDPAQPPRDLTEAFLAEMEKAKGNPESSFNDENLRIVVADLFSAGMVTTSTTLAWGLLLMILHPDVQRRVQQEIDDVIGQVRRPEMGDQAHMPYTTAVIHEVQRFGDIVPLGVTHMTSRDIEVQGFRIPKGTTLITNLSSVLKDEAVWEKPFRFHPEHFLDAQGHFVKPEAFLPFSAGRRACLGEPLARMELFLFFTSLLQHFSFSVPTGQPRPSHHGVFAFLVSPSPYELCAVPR
Chain of Thyrotropin-releasing hormone receptor (Homo sapiens) (P34981 whole entry, looked up): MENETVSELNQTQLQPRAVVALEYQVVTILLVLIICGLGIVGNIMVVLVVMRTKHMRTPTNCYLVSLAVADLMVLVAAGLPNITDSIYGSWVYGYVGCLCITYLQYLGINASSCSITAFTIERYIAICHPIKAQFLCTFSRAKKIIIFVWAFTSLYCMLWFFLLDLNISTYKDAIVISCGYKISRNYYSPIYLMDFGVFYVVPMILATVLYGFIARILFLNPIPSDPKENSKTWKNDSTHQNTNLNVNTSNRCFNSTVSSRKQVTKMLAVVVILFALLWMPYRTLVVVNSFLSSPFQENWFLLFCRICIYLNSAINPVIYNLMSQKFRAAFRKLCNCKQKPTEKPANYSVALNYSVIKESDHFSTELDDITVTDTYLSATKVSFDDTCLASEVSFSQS
Chain of Cytochrome P450 2C19 (Homo sapiens) (P33261 whole entry, looked up): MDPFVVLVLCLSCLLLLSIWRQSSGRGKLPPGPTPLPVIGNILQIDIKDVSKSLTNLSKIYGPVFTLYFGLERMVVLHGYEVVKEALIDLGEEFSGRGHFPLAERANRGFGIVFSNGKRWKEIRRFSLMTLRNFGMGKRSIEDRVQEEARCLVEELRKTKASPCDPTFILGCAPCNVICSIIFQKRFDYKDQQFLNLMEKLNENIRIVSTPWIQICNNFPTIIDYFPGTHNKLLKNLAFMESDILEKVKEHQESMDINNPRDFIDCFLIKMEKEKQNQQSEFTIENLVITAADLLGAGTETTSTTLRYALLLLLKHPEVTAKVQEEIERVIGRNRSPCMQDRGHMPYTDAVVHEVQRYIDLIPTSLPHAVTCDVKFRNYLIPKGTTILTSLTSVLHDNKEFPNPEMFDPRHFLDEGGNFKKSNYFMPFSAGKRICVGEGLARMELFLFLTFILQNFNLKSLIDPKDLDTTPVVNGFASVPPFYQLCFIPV
Chain of Progesterone receptor (Homo sapiens) (P06401 whole entry, looked up): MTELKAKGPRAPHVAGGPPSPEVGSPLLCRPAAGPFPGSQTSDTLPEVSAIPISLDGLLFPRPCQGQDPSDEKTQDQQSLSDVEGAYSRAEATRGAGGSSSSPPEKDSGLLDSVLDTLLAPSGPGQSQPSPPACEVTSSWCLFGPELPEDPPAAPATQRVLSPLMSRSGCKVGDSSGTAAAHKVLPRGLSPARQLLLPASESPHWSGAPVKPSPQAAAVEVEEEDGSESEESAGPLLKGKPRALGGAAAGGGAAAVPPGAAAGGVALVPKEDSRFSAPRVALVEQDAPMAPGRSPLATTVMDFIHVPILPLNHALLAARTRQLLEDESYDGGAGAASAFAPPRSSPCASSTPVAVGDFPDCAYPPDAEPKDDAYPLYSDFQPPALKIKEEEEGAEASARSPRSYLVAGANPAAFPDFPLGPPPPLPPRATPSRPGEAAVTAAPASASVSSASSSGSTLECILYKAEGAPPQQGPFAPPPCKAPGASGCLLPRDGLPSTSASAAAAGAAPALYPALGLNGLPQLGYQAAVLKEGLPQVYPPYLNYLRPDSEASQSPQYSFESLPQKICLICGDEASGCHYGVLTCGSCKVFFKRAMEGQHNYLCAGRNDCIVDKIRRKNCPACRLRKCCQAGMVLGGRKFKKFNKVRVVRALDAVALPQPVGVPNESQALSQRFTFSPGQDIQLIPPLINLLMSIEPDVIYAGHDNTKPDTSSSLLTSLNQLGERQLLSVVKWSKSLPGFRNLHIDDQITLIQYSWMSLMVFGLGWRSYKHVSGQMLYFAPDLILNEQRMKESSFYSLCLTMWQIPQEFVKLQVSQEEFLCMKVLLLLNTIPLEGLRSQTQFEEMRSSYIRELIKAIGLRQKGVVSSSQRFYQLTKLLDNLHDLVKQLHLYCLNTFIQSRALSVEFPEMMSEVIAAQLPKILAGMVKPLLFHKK
Chain of Nuclear receptor subfamily 1 group I member 2 (Homo sapiens) (O75469 whole entry, looked up): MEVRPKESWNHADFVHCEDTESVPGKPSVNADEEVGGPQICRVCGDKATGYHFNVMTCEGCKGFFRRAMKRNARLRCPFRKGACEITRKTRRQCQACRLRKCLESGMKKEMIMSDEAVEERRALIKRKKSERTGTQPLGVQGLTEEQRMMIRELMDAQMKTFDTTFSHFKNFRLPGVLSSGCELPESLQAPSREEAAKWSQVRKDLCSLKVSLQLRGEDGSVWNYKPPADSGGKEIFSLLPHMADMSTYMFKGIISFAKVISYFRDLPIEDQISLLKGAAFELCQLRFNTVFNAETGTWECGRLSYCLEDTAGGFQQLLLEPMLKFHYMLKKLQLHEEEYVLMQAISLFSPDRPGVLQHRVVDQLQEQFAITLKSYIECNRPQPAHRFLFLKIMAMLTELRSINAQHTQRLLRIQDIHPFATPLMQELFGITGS
Chain of Nuclear receptor subfamily 1 group I member 2 (Rattus norvegicus) (Q9R1A7 whole entry, looked up): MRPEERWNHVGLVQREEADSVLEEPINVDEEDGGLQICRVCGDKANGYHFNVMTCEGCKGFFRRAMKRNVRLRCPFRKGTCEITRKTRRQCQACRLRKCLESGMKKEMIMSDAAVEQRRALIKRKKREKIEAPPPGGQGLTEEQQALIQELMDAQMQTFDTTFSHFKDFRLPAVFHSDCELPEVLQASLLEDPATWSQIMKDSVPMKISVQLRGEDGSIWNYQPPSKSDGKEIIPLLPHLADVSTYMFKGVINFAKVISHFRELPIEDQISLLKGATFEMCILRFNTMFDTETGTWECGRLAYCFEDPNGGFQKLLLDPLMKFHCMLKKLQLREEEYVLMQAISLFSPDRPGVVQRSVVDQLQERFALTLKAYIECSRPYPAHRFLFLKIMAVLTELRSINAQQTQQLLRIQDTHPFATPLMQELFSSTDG

CCCCCCCCS(=O)C(C)Cc1ccc2c(c1)OCO2 (configuration not stated)
inactive: Potency [1] | Potency [3] | Potency [4] | Potency [5] | Potency [6] | Potency [7] | Potency [8]
active: Potency [2] 44.1 µM | Potency [9] 69.9 µM | Potency [10] 19.7 µM | Potency [11] 64.6 µM | Potency [12] 40.7 µM

O=C1CCCCCN1SSN1CCCCCC1=O
inactive: Potency [1] | Potency [2] | Potency [13] | Potency [5] | Potency [14] | Potency [6] | Potency [15] | Potency [7] | Potency [8] | Potency [9] | Potency [11]
active: Potency [16] 54.5 µM | Potency [12] 35.6 µM

NNc1nc(-c2ccc(N)cc2)cs1
active: Potency [16] 48.6 µM | Potency [11] 71 µM | Potency [12] 79.6 µM
inactive: Potency [1] | Potency [2] | Potency [13] | Potency [3] | Potency [4] | Potency [5] | Potency [7] | Potency [8]

CCC(Cl)C(Cl)C(Cl)CC(Cl)C(Cl)C(C)Cl (configuration not stated)
inactive: Potency [1] | Potency [13] | Potency [4] | Potency [5] | Potency [14] | Potency [15] | Potency [7] | Potency [8] | Potency [9]
active: Potency [2] 17.2 µM | Potency [10] 21.7 µM | Potency [11] 35.6 µM | Potency [12] 1.26 µM

O=C(OC[C@H]1O[C@@H](OC(=O)c2cc(O)c(O)c(OC(=O)c3cc(O)c(O)c(O)c3)c2)[C@H](OC(=O)c2cc(O)c(O)c(OC(=O)c3cc(O)c(O)c(O)c3)c2)[C@@H](OC(=O)c2cc(O)c(O)c(OC(=O)c3cc(O)c(O)c(O)c3)c2)[C@@H]1OC(=O)c1cc(O)c(O)c(OC(=O)c2cc(O)c(O)c(O)c2)c1)c1cc(O)c(O)c(OC(=O)c2cc(O)c(O)c(O)c2)c1
inactive: activation [1] 2.55% [at 19 µM] | activity change, negative = cytotoxicity [13] -7.91% [at 18.9 µM] | activity change, negative = cytotoxicity [17] 9.14% [at 19 µM] | activity change, negative = cytotoxicity [4] 7.05% [at 15.8 µM] | activation [5] -3.84% [at 15.8 µM] | activity, negative = inhibition [14] 4.26% [at 10.5 µM] | caspase activation [7] -2.85% [at 19 µM] | caspase-3/7 activation [8] 0.641% [at 19 µM] | activation [10] -5.98% [at 19 µM] | max activation [18] -10.1% | Potency [19] | activity change, negative = inhibition [11] -17.1% [at 23.6 µM] | Potency [12]
active: Potency [16] 16.5 µM | Potency [9] 18.5 µM | Potency [20] 10 µM

N#CSc1ccc(N)c([N+](=O)[O-])c1
inactive: Potency [1] | Potency [4] | Potency [5] | Potency [7] | Potency [8]
active: Potency [2] 30.8 µM | Potency [15] 30.8 µM | Potency [9] 54.8 µM | Potency [10] 12.3 µM

O=Cc1cc(O)ccc1Br
active: Potency [1] 0.983 µM | Potency [2] 55.3 µM | Potency [12] 36.1 µM
inactive: Potency [3] | Potency [4] | Potency [5] | Potency [15] | Potency [7] | Potency [16] | Potency [8] | Potency [9]

CC(C)CCCCCCCCCCCCCCC(=O)O
inactive: Potency [1] | Potency [2] | Potency [4] | Potency [5] | Potency [14] | Potency [6] | Potency [7] | Potency [8] | Potency [9] | Potency [10] | Potency [11] | Potency [12]
